Assay outcomes: PubChem BioAssay, National Center for Advancing Translational Sciences (NCATS)
Hits are enriched below; roughly 5.8% of the tested compounds scored in any of these assays.
TRPV1 ag: human TRPV1 agonism. Q8NER1. TRPV1-expressing cells, Fluo-8 calcium influx, agonist mode. activation, % at 8.33 µM. 320,000 tested, 0.19% active; in the data active means activation above about 80%; inconclusive means between about 30% and that limit; further: 0% is about no effect
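Fluo-8 calcium influx in TRPV1-expressing cells, kinetic read (ex 480/em 520 nm). Compound added and read 3 min for agonist activity, followed by capsaicin at EC20 final and 2 min further read for enhancement.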
uPA surface inh: cell surface uPA generation inhibition. cell surface uPA generation assay, qHTS. Potency, µM (doses to about 38.3 µM), inactives show top-dose activity change, negative = inhibition, actives largely listed as inhibitors. 330,000 tested, 0.31% active. AID 540303; active means well fitted inhibition curve with a large enough effect; inconclusive means small, poorly fitted or top-dose-only effect; inactive means no such curve, though single readings can be large or run the other way; tested in mouse RAW 264.7 cells; further: potency means the concentration at half of the fitted maximal effect; on the % scale 0 is the no-effect control and ±100 the full control effect; nearly all actives have a fitted effect of over 55% in size
TRPV1 PAM: potentiators of human vanilloid receptor 1 (TRPV1); potentiation, % at 8.33 µM; 320,000 tested, 0.02% active; TRPV1-expressing cells, Fluo-8 calcium influx, capsaicin EC20 potentiation; Q8NER1; in the data active means potentiation above about 80%; inconclusive means between about 30% and that limit; further: 0% is about no effect
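Cells expressing TRPV1 were dye-loaded with Fluo-8 and read kinetically: 10 s baseline, 3 min after compound (agonist portion), then 2 min after EC20 capsaicin (allosteric enhancer portion). Calcium-bound dye fluorescence at 480/520 nm.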
Gal4-VP16 FLuc: counter-screen for ROR gamma inhibitors: Gal4-VP16 reporter | Potency, µM (doses to about 53.6 µM), inactives show at the highest dose activity, negative = inhibition, usual class: inhibitors | 310,000 tested, 3.5% active | Drosophila S2 Gal4-VP16 UAS-luciferase, luminescence, 20 h;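 further: Gal4-VP16 expression switched on by copper sulfate through the metallothionein promoter; potency means the concentration at half of the fitted maximal effect; on the % scale 0 is the no-effect control and ±100 the full control effect; nearly all actives have a fitted effect of over 50% in size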
RORgamma inh: blocks mouse ROR gamma transcriptional activity; P51450; Drosophila S2 Gal4-RORgamma UAS-luciferase reporter, 20 h; Potency, µM (series often up to 53.6 µM), for the others: at the highest dose activity change, negative = inhibition, usual class: inhibitors; 310,000 tested, 5.4% active; AID 2551; further: potency means the concentration at half of the fitted maximal effect; on the % scale 0 is the no-effect control and ±100 the full control effect; nearly all actives have a fitted effect of over 60% in size
Target sequence (P51450 whole entry, looked up, the tested form may be a part): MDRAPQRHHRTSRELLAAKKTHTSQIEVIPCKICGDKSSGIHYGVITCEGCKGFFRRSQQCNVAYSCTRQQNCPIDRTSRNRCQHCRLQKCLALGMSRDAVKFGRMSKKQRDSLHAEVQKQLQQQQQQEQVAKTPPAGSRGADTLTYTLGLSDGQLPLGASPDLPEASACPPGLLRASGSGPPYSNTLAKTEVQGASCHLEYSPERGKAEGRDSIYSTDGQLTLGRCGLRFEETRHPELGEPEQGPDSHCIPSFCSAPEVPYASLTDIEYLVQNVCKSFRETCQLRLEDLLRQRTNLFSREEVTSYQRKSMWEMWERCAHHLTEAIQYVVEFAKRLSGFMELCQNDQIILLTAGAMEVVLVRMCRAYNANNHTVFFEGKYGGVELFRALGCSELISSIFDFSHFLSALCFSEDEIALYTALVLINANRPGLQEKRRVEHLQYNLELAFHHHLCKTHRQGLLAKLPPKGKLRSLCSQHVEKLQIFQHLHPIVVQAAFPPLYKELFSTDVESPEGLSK
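Compounds are pin-transferred onto Drosophila Schneider cells expressing a copper-inducible Gal4–ROR gamma transactivation domain fusion. After 1 hr, copper sulfate is added to 700 uM final; luciferase is read 20 hr later.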
Active calls of the source: *; u = inconclusive; x = not tested or not shown; ! = not active in a repeat; [ ] = dose if it differs, or a comment. Unless noted, the call rests on the fitted dose curve; in most records, active means well fitted curve in the direction sought with a large enough effect; inconclusive means small, poorly fitted or top-dose-only effect, or another doubt; inactive means no such curve, though single readings can be large; an effect the other way counts as inactive or inconclusive.

SMILES	TRPV1 ag	uPA surface inh	TRPV1 PAM	Gal4-VP16 FLuc	RORgamma inh
Cc1onc(-c2ccccc2)c1C(=O)N/N=C/c1ccc([N+](=O)[O-])s1	4.2	-7.4%	-5.8	11.2µM*	11.2µM*
CC[C@H](C)[C@H](NC(=O)CNC(=O)[C@H](C)NC(=O)[C@H](C)N)C(=O)NCC(=O)N[C@H](C(=O)N[C@@H](CC(C)C)C(=O)N[C@H](C(=O)N[C@H](C(=O)O)C(C)C)[C@@H](C)O)[C@@H](C)CC	x	x	x	3.2%	11.6%
CCCc1nc2c(=O)n(C)c(=O)nc-2n(C)n1	-2.7	-19.7%	4.0	2.82µM*	1.41µM*
O=C(c1ccc(F)cc1)C1CCN(CCn2c(=S)[nH]c3ccccc3c2=O)CC1	-12.4	x	11.6	14.1µM*!	7.94µM*!
CC(C)CCNC(=O)c1ccc(Cn2c(=S)[nH]c3ccccc3c2=O)cc1	-5.4	1.3%	1.7	u	u
C/C(=N\Nc1nc2c(s1)CCCC2)c1ccccc1	15.2	4.4%	-12.9	u	12.6µM*
OC[C@H]1O[C@H](n2cnc3c(NC4CCCC4)nc(Cl)nc32)[C@@H](O)[C@@H]1O	x	x	x	-10.3%	21.5%
O=C(O)c1ccc(NC(=S)NC(=O)c2ccc(-c3ccccc3)cc2)cc1	-2.7	-7.4%	-7.9	0.9%	12.8%
S=C(Nc1ccc(Br)cc1)N1CCN(c2ccccn2)CC1	1.8	-6.2%	10.5	u	11.2µM*
CCOC(=O)C1(CCc2ccccc2)CCN(Cc2ccc(C(=O)OC)cc2)CC1	-1.4	-0.5%	-7.3	-19.2%	75.2%
COC(=O)CCCC1=CC2=C(c3ccccc3)C(=O)C(C)(OC(=O)C3CCCC3)C(=O)C2=CO1 (configuration not stated)	x	x	x	3.8%	1.2%
CN(C(=S)NC(=O)C12CC3CC(CC(C3)C1)C2)c1ccc(O)cc1	x	-20.6%	x	x	x
CC(=O)c1cccc(NC(=O)CC2S/C(=N/N=C3CCCCCC3)NC2=O)c1 (configuration not stated)	1.7	-5.9%	3.5	-25.5%	10µM*
S=C(Nc1ccccc1)Nc1ccccc1C#Cc1ccccc1	x	x	x	u	11.2µM*
Cc1nc2cnc(N3CCOCC3)nc2n(CCc2ccccc2)c1=O	x	x	x	-2.0%	35.0%
Cc1ccccc1-n1c(C)cc(/C=N/NC(=O)c2ccncc2)c1C	u	x	-21.4	10µM*	2.82µM*
O=C(NCc1nnc(SCC(=O)N2CCCc3ccccc32)o1)c1c(F)cccc1Cl	-4.7	-20.5%	1.5	6.3%	6.3%
COc1ccc(O)c(-c2cc(-c3cccs3)[nH]n2)c1	16.2	2.1%	-5.0	u	3.98µM*
C/C=C/C=C/C(=O)Nc1nccs1	-2.3	-3.3%	8.6	5.62µM*	10µM*
CCN(C(=O)CN1C(=O)S/C(=C\c2ccccc2OC)C1=O)C1CCS(=O)(=O)C1 (configuration not stated)	2.5	-3.1%	-7.6	-5.1%	-20.0%
CC(C)CC(=O)Nc1ccc(-c2nc3ccccc3c(=O)o2)cc1	-3.7	-1.2%	0.6	-26.0%	-41.1%
Nc1c(S(=O)(=O)c2ccccc2)cnc2c(-c3ccc(F)cc3)cnn12	-1.8	x	15.1	10µM*	4.47µM*
CC(=O)c1ccc(C)cc1OC(=O)c1cccc(F)c1	5.8	3.1%	1.2	0.6%	14.0%
Cc1ccc(N2C(=O)C3CCCN3C2=S)cc1C (configuration not stated)	1.0	-0.8%	u	2.8%	3.6%
O=C(/C=C/c1ccccc1)c1cccs1	x	x	x	-5.2%	22.4µM*
SMILES	TRPV1 ag	uPA surface inh	TRPV1 PAM	Gal4-VP16 FLuc	RORgamma inh
O=C1CCCC2=C1Sc1ccc(Cl)cc1N2	12.8	8.8%	16.9	-0.4%	11.0%
O=C(CCN1C(=O)/C(=C/c2ccc(F)cc2)SC1=S)NC1C=CS(=O)(=O)C1 (configuration not stated)	-0.1	5.1%	4.9	-15.0%	-37.2%
COC(=O)c1ccc(C(=O)N2CCCC(Nc3ccc(C(C)C)cc3)C2)nc1 (configuration not stated)	82.8*	3.0%	1.9	-4.7%	6.2%
O=C(CCc1ccccc1)NNC(=S)NCCc1ccccc1	1.0	-5.6%	u	u	7.94µM*
CN1C(=O)COc2ccc(C(=O)c3oc4ccccc4c3-c3cnc4c(c3)COc3ccccc3-4)cc21	0.1	x	2.9	0.9%	u
CC12CC(c3ccccc3O1)C(/C(N)=N/NC(=O)c1ccc(F)cc1)C(=O)N2 (configuration not stated)	10.1	3.4%	0.9	u	4.47µM*
CCCCNC(=O)C(c1ccc(OCC(=O)OC)c(C(=O)OC)c1)N(Cc1ccccc1)C(=O)CCCCCN1C(=O)NC(c2ccc(-c3ccccc3)cc2)C(C(=O)OCc2ccccc2)=C1C (configuration not stated)	x	x	x	-3.5%	6.3%
Cn1ncc(Cl)c1C(=O)N/N=C/c1ccccn1	-2.4	-1.3%	11.9	-1.1%	1.1%
CN1/C(=C\C=C2/C(=O)Oc3ccccc3C2=O)C(C)(C)c2ccccc21	106.7*	-1.1%	-6.2	-6.6%	-21.2%
NNC(=O)C1CC(O)CN1S(=O)(=O)c1ccc2ccccc2c1 (configuration not stated)	-3.3	-2.7%	0.1	x	x
Cc1c(C(=O)NN)sc(=S)n1C	-8.5	0.1%	-25.0	-13.6%	10.7%
CCC(C)C(NC(=O)OCc1ccccc1)C(=O)NCC(c1ccccc1)N(C)C (configuration not stated)	-1.8	13.8%	-12.0	3.5%	-9.1%
COc1cccc(C(=O)CSc2nnnn2C2CCCCC2)c1	u	3.6%	-15.4	0.0%	-1.9%
O=[N+]([O-])c1cccnc1S(=O)(=O)c1ccccc1	-5.1	-18.9%	-4.2	7.08µM*	8.91µM*
O=C(Cn1cnc([N+](=O)[O-])n1)N/N=C/c1cc(Cl)ccc1O	1.3	-8.9%	11.0	u	7.08µM*
CC(=O)NC(c1ccc(C(C)C)cc1)c1ccc2cccnc2c1O (configuration not stated)	-2.5	-16.8%	0.8	2.82µM*	3.55µM*
CC(=O)c1ccc(NC(=O)CSc2nnc(-c3ccco3)o2)cc1	0.4	0.3%	-5.9	-3.8%	30.9%
Cc1ccc(S(=O)(=O)NCCC(=O)NC2CC2)cc1	0.5	2.3%	1.4	3.8%	1.5%
N#Cc1ccc(/C=C/C(=O)c2cccnc2)cc1	0.5	u	-1.5	u	7.94µM*
O=C(/C=C\Nc1ccccn1)c1ccccc1	15.4	-4.6%	-16.9	12.6µM*	5.01µM*
CCNC(=S)NN(c1ccccc1)c1ccccc1	7.3	-4.1%	-4.0	u	7.94µM*
CN1C(=O)/C(=C/c2cccc(Cl)c2)Sc2ccc(C(=O)NCc3cccnc3)cc21	-9.8	-18.0%	82.4*	-8.2%[10 µM]	u
Cc1ccn2c(=O)nc(SCC(=O)N3CCC(Cc4ccccc4)CC3)nc2c1	-3.9	-2.2%	4.0	x	x
Cn1c(/N=C/c2c[nH]c3ccccc23)nc2ccccc21	-0.5	1.4%	26.2	0.5%	22.8%
O=C(O)COc1ccc(/C=C/C(=O)c2ccc3ccccc3c2)cc1	-0.3	-16.4%	11.8	u	1.58µM*
COc1ccc(C(=O)Nc2ccc(N3CCCCCC3)cc2)cc1S(=O)(=O)N1CCOCC1	27.0	-57.4%	-10.6	x	x
Cc1ccc(CNC(=O)Cc2csc(Nc3nc(=S)[nH]c4ccccc34)n2)cc1	-1.1	x	7.5	7.08µM*	1.41µM*
COCCOCCn1c(/C=C/c2ccccc2)nc2ccccc21	29.5	-6.4%	-22.2	u	11.2µM*
NC(=O)/N=N/C(N)=O	x	x	x	-2.1%	u
